GPR32 ag – agonists of human resolvin D1 receptor DRV1 (GPR32); CHO-K1 GPR32 beta-arrestin PathHunter luminescence, 90 min; zero percent set by DMSO-only wells; hit rate 2.5% among 48,000; O75388; activation, % at 76.9 µM;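 active means activation of at least 60% and not above a set upper limit, about 1 call in 100 departs from these limits; inconclusive means activation of 40% to 60%, or above that upper limit; inactive means activation under 40%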; further: 0% is about no effect
Target sequence (O75388 whole entry, looked up): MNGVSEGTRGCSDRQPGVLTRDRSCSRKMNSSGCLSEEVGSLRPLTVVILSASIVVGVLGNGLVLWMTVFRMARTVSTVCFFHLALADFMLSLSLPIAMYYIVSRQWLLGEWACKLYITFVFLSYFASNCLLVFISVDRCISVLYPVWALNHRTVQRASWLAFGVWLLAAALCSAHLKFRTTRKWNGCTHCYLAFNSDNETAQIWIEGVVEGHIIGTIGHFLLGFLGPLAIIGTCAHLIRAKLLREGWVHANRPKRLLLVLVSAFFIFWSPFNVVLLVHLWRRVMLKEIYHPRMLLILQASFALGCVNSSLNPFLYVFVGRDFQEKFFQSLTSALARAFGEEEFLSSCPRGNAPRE
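PathHunter enzyme-fragment complementation, CHO-K1 GPR32 stable line; 2,500 cells/well, overnight attach; cpd 90 min 37 °C 5% CO2; detection reagent 1 h RT; chemiluminescence. DMSO = EC0.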
AID inh – blocks human AID cytidine deaminase activity. AID deamination FRET fluorescence, UDG-coupled, 4 h. Potency, µM (top dose mostly 115 µM), most hits filed as inhibitors. hit rate 0.32% among 91,000. AID 1347428; further: potency means the concentration at half of the fitted maximal effect; on the % scale 0 is the no-effect control and ±100 the full control effect; nearly all actives have a fitted effect of over 25% in size
Target sequence (Q9GZX7 whole entry, looked up): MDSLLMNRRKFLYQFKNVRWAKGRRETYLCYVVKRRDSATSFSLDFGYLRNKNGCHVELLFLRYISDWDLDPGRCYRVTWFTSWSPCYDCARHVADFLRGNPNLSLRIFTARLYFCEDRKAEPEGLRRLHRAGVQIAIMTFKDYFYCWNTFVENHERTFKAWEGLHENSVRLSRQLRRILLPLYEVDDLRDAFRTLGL
UDG counter – blocks uracil-DNA glycosylase in AID counter-screen. FRET deamination/UDG coupled assay, UDG read, 4 h. Potency, µM (titrated, usually from 115 µM), inactives show at the highest dose activity change, negative = inhibition, most hits filed as inhibitors. hit rate 0.14% among 91,000; further: potency means the concentration at half of the fitted maximal effect; on the % scale 0 is the no-effect control and ±100 the full control effect; nearly all actives have a fitted effect of over 65% in size
The depositor's hits bear a star; i = inactive; ? = inconclusive; nt = not tested or not shown; ! = not confirmed by another sample; [ ] = another dose, or the depositor's remark. The entries come from a sample that favours hits as a whole. Unless noted, the call rests on the fitted dose curve; in most records, active means well fitted curve in the direction sought with a large enough effect; inconclusive means small, poorly fitted or top-dose-only effect, or another doubt; inactive means no such curve, though single readings can be large; an effect the other way counts as inactive or inconclusive.

SMILES | GPR32 ag | AID inh | UDG counter
COc1ccc(C(=O)Nc2cc3cc(Cl)ccc3oc2=O)cc1OC | -23.3 | i | 1.3%
COC(=O)c1c(C)sc2c1OC(N)=C(C#N)C21C(=O)N(Cc2cccc(F)c2)c2ccccc21 (configuration not stated) | nt | i | -18.1%
Cc1cc(C)cc(C(=O)NC(C)C2CCCO2)c1 (configuration not stated) | nt | i | 1.4%
COc1ccccc1Cn1cc(C(=O)c2ccc(Cl)cc2)c(=O)c2ccccc21 | 34.9 | i | 15.6%
Cc1ccc(C)c(N2CCN(CCCNC(=O)c3ccc4nc(N5CCCCC5)sc4c3)CC2)c1 | 25.2 | 39.8µM* | -10.6%
Cc1nc2ccccc2c(=O)n1-c1ccc(NC(=O)c2ccccc2[N+](=O)[O-])cc1 | 67.9* | i | 21.8%
CC(C)(C)c1ccc(S(=O)(=O)N2CCC(c3ccncc3)CC2)cc1 | -0.7 | ? | -8.2%
Cc1cc(C)cc(CCCCCCCCCCCC(=O)O)c1 | nt | 79.4µM* | -3.0%
Cc1ccc(OCCn2c(COc3ccc(Cl)cc3)nc3ccccc32)cc1 | 9.2 | i | -11.4%
COc1ccc(CNC(=O)c2nn(C)c3c2CS(=O)(=O)c2ccccc2-3)cc1 | -2.9 | i | -1.4%
COc1ccc(C2C(C(C)=O)=C(O)C(=O)N2c2ccc(OC)cc2)cc1 (configuration not stated) | nt | i | -3.5%
COc1ccccc1N1CCN(CC(O)COc2cccc3ccccc23)CC1 (configuration not stated) | 96.7*! | ? | -15.4%
Cc1ccccc1OCC(=O)Nc1ccc2nc(SCC(N)=O)sc2c1 | ? | i | 7.5%
Cc1ccc(NC(=O)c2cccc(NC(=O)NC(C)C)c2)cc1Cl | nt | i | 0.0%
CCOCCCNc1ncnc2c1cnn2-c1ccc(C)c(C)c1 | 89.3* | i | 6.0%
COc1ccc(CNCCC(c2ccc3c(c2)OCO3)c2ccccc2OC)cc1 (configuration not stated) | -14.1 | 50.1µM* | -14.8%
CC(Cc1ccccc1)NNC(=O)C(O)(Cc1ccccc1)Cc1ccccc1 (configuration not stated) | nt | i | -5.8%
Cc1ccc(C)c(OCC(=O)Nc2ccc(Br)cc2C(=O)O)c1 | nt | 56.2µM* | 1.6%
C(#Cc1ccc(C#CC[N+]2(Cc3ccccc3)CCCCC2)cc1)C[N+]1(Cc2ccccc2)CCCCC1 | nt | ? | -6.6%
N#CC1(c2ccc(NC(=O)c3ccc(Cl)cc3)cc2)CCCC1 | nt | i | -0.9%
Cc1ccc(Cn2nnc(C(=O)Nc3ccc(F)c(F)c3)c2N)cc1 | -13.2 | i | -18.6%[57.5 µM]
CC(=O)N(C)c1ccc(NC(=O)CCC2CCCC2)cc1 | nt | i | -4.5%
COCCCNC(=O)Cn1c(=O)n(-c2ccc(Cl)cc2)c(=O)c2c3c(sc21)CCCCC3 | 60.1* | i | -6.8%
CN(c1ccccc1)S(=O)(=O)c1nnc(NC(=O)c2ccccc2)s1 | 7.7 | i | 1.0%
COc1cccc(NC(=O)CSc2nnc(-c3cccc(OC)c3)o2)c1 | 77.8* | i | ?
SMILES | GPR32 ag | AID inh | UDG counter
COc1ccccc1Cc1nnc(NC(=O)c2ccc(NC(=O)C(C)C)cc2)s1 | nt | i | 0.0%
Cc1ccc(OCC(=O)Nc2ccc3c(c2)sc(=O)n3C)cc1 | 73.0* | i | -25.2%
COc1cc(NC(=O)c2ccc3c(c2)NC(=O)CS3)cc(OC)c1OC | nt | i | 5.6%
CCN1CCN(CCNC(=O)C2CCN(c3nnc(-n4c(C)ccc4C)s3)CC2)CC1 | nt | i | -6.1%
O=C(C1CC1)N1CCN(c2nc(-c3ccccc3)c3ccccc3n2)CC1 | nt | i | -4.2%
COc1cccc(CNC(=O)Cn2c(=O)n3nc(-c4cccc(C)c4)nc3c3ccccc32)c1 | 14.9 | i | -15.5%[57.5 µM]
O=c1cc(COc2ccccc2Cl)nc2scc(-c3ccccc3)n12 | 86.2* | i | -9.2%
COc1ccc(CN2CCN(C(c3ccc(F)cc3)c3ccc(F)cc3)CC2)c(OC)c1OC | 78.3* | nt | nt
COc1ccc(-c2noc(CSc3nnc(Cc4ccccc4)n3-c3ccc(F)cc3)n2)cc1 | -33.1 | ? | ?
O=C(CSc1nnc(-c2ccccc2Br)n1-c1ccccc1)c1ccc(F)cc1 | 60.2* | ? | -10.2%
Cc1ccc(Cl)cc1-n1ncc2c(Nc3ccc4c(c3)OCCO4)ncnc21 | -6.1 | i | -5.4%
N#Cc1cccc(Oc2ccc(C3CCCCC3)cc2)c1C#N | nt | i | -4.3%
COc1ccc(Cn2c(CO)cnc2SCc2ccc(F)cc2)cc1 | ? | ? | -24.0%
Cc1ccc(C(NC(=O)CCl)C2CC2)cc1 (configuration not stated) | nt | i | -3.6%
CCCCSCCCNC(=O)C1CCN(Cc2nc(-c3cccc(Br)c3)oc2C)CC1 | 26.0 | i | ?
Cc1ccc(NC(=O)c2ccc3ccccc3n2)cc1Cl | nt | i | -6.4%
CCCn1ccc2c(OCC(=O)Nc3ccc(OC)c(OC)c3)cccc2c1=O | 85.6* | i | 24.7%
COc1cccc(/C=N/O)c1OC | nt | i | -1.9%
O=C(NNc1ncnc2c1cnn2-c1ccccc1)c1cccc(Cl)c1 | 24.9 | i | 13.1%
N=c1n(CCO)c2ccccc2n1CCOc1ccc(F)cc1 | 12.1 | i | 5.9%
CCOc1ccc(NC(=O)CSc2cn(CCNC(=O)c3ccccc3F)c3ccccc23)cc1 | 13.6 | i | 12.2%
CCOc1ccccc1OCCCCn1c(-c2ccc(Cl)cc2)nc2ccccc2c1=O | -4.2 | 31.6µM* | -20.4%
Cc1ccc(/C=C(/SCC(=O)O)c2nc3ccccc3s2)cc1C | nt | i | 7.3%
O=c1[nH]c2ccccc2c(=O)n1CCCl | -3.6 | nt | nt
Cc1ccc(NC(=O)CC(C)(C(=O)O)c2ccccc2)c(C)c1 (configuration not stated) | nt | i | -0.2%
SMILES | GPR32 ag | AID inh | UDG counter
CCn1c(SCC(=O)Nc2cc(C)ccc2F)nnc1-c1ccccc1O | 82.1* | i | -11.2%
OCc1cc(C(O)CNCCCCCCOCCCCc2ccccc2)ccc1O (configuration not stated) | 107.7*! | i | -0.1%
Cc1nc2cc(NC(=O)C3CC(=O)N(c4cccc(Br)c4)C3)ccc2o1 (configuration not stated) | nt | i | -1.7%
Fc1ccc(-n2ncc3c(NC4CCCCCC4)ncnc32)cc1 | 79.7* | i | -12.4%
COc1ccc(SCCCCO)cc1 | nt | i | 4.1%
CCOc1ccc(NC(=O)NCCN2CCN(c3cc(Cl)ccc3C)CC2)cc1 | 73.0* | i | 8.9%

From PubChem
